The test addresses Eukaryotic translation initiation factor 4H (Homo sapiens) (UniProt Q15056). Put plainly: eIF4H binding inhibition – biochemical, uHTS, fluorescence polarization, translation initiation inhibitor project, primary screen (AID 2012).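 Further: calls also rest on retests at 20 µM and on dose response follow-up.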 As to conditions: eIF4H fluorescence polarization binding assay, stronger effect = higher value.

Here are results for 48 compounds from PubChem BioAssay AID2012 (Sanford-Burnham Center for Chemical Genomics, 2009).

Out of some 290,000 compounds screened, about 2,700 (0.93%) were called active. This is one part of a sample in which actives are shown more often than they occur. How the calls were made is not given here.

`COc1ccc(NC(=O)C2=CC(c3ccc(OC)c(OC)c3)=NS(=O)(=O)N2C)cc1`: the inhibition (as a rule, the drop in the measured response relative to a control, in per cent) (at 35 µM) was 1.5% (inactive).

With `CC(=O)NS(=O)(=O)c1ccccc1`, the inhibition (at 35 µM) was -6.2% (inactive).

For the compound `O=C(CCN1C(=O)[C@@H]2Cc3ccccc3CN2C1=O)NCc1ccccc1`, under “at 35 µM”, the inhibition was -0.5% (inactive).

Turning to `CCCc1cc(=O)n2[nH]c(C)c(-c3ccc(Cl)cc3)c2n1`, where the note is “at 35 µM”, the inhibition was 11.3% (inactive).

In the case of `CCC(C)[C@H](NC(=O)N1CCn2c1nc1ccccc12)C(=O)NCc1ccc(OC)cc1` (some centres not stated), for the setting “at 35 µM”, the inhibition was -4.4% (inactive).

In the case of `Cc1cc(/C=N/Nc2ccc([N+](=O)[O-])cn2)c(C)n1-c1cccc(C(=O)O)c1`, the inhibition (at 35 µM) is 54.4% (active).

As for `Cn1cccc1/C=N/NC(=O)CNc1cccc2ccccc12`, the inhibition (at 35 µM) is -6.2% (inactive).

In the case of `c1ccc(C2=Nc3cccc4cccc(c34)N2)cc1`, the inhibition (at 35 µM) is -0.5% (inactive).

Turning to `Cc1c(C)c(C)c2[nH]c(=S)[nH]c2c1C`, under “at 35 µM”, the inhibition was -4.2% (inactive).

`CC1CSc2nnc(CCc3ccccc3)n21` (configuration not stated): the inhibition (at 35 µM) was -1.5% (inactive).

With `COC(=O)c1cc(CNC(=O)CC(C)c2ccccc2)ccc1OC` (configuration not stated), the inhibition (at 35 µM) was -2% (inactive).

Turning to `COc1ccc(NS(=O)(=O)c2ccc(N3CCOCC3)c(NC(=O)c3ccccc3Br)c2)cc1`, the inhibition (at 35 µM) is -4.7% (inactive).

On to `Cc1ccc(-n2nc3ccc(NC(=O)/C=C/c4ccco4)cc3n2)cc1C`, for which the inhibition was 71.7% (active) (at 35 µM) and 73.8% (confirmation average, at 20 µM).

Regarding `O=C(NCCN1CCOCC1)c1ccc(/C=C2\Sc3ccccc3N(Cc3ccc(F)cc3)C2=O)cc1`, the inhibition (at 35 µM) is -7.3% (inactive).

`CC1CN(C(=S)Nc2ccc(S(N)(=O)=O)cc2)CC(C)O1` (configuration not stated): the inhibition (at 35 µM) is 4.3% (inactive).

As for `Cc1ccc(C)c(S(=O)(=O)N2CCN(C(=O)Nc3ccccc3)CC2)c1`, the inhibition (at 35 µM) was 4.3% (inactive).

On to `NS(=O)(=O)c1ccc(NC(=S)N2CCCC2)cc1`, for which the inhibition runs as follows: (at 35 µM) 102% (active); (confirmation average, at 20 µM) 104%.

Take `Cc1ccc(OCCCCc2c(C)n[nH]c2C)cc1`: where the note is “at 35 µM”, the inhibition is -10.3% (inactive).

In the case of `O=C(COC(=O)C12CC3CC(CC(C3)C1)C2)NCc1ccco1`, the inhibition was 50.9% (active) (at 35 µM) and 92.2% (confirmation average, at 20 µM).

`Cc1ccc(CN2CCNC(=O)C2CC(=O)NCc2csc(C(C)C)n2)cc1` (configuration not stated): where the note is “at 35 µM”, the inhibition was -5.6% (inactive).

Consider `Cc1cccn2c(=O)c(C=O)c(Nc3ccc(S(N)(=O)=O)cc3)nc12`, for which the inhibition (at 35 µM) is -1.8% (inactive).

Take `CN1CCc2c(sc3c2c(NCc2ccco2)nc2nnnn23)C1`: the inhibition (at 35 µM) is 68% (active).

`COc1ccc(N2CCN(C(=S)Nc3ccc(S(N)(=O)=O)cc3)CC2)cc1`: the inhibition (at 35 µM) was -13.4% (inactive).

As to `CC(=O)Nc1ccc(N2C(=O)C3C4C=CC(CC4)C3C2=O)cc1` (configuration not stated), the inhibition (at 35 µM) is -5.9% (inactive).

For `Cc1ccn2c(c1)nc(=O)c1cc(S(=O)(=O)N3CCC(C)CC3)ccc12`, the inhibition (at 35 µM) was -3.5% (inactive).

Turning to `COc1ccc(CCn2c(-c3ccco3)nc3nc4ccccc4nc32)cc1OC`, under “at 35 µM”, the inhibition is 3.6% (inactive).

`O=S(=O)(c1ccc(Br)cc1)c1nc(-c2ccccc2)oc1N1CCOCC1`: the inhibition (at 35 µM) was -5.9% (inactive).

Regarding `O=C(NC(=S)Nc1ncccn1)c1ccccc1Br`, the inhibition (at 35 µM) was -2% (inactive).

Take `O=C(Nc1ncc([N+](=O)[O-])s1)C1COc2ccccc2O1` (configuration not stated): the inhibition (at 35 µM) was -6.7% (inactive).

Take `COc1ccc(-n2c(-c3ccc(OC)c(OC)c3)n[nH]c2=S)cc1`: the inhibition (at 35 µM) was 7.7% (inactive).

For `COc1ccc(NS(=O)(=O)c2cc(NC(=O)/C=C/c3cc(OC)c(OC)c(OC)c3)ccc2N2CCCCC2)cc1`, under “at 35 µM”, the inhibition is -7.6% (inactive).

Take `COc1ccc(Cl)cc1NC(=O)CCS(=O)(=O)c1ccc(Br)cc1`: the inhibition (at 35 µM) is 84.2% (active).

Regarding `Cc1ccc(-n2ncc3c2CC(C)(C)CC3NC(=O)Cc2c(C)noc2C)cc1` (configuration not stated), the inhibition (at 35 µM) is 5.3% (inactive).

On to `O=C(CCC(=O)n1ncc2ccccc21)NCc1ccccc1Cl`, for which, for the setting “at 35 µM”, the inhibition is -5.2% (inactive).

Regarding `COc1ccc(NS(=O)(=O)c2cc(NC(=O)C3CCCCC3)ccc2N2CCOCC2)cc1`, the inhibition runs as follows: (at 35 µM) 13.7% (active); (confirmation average, at 20 µM) 81.1%.

In the case of `O=C(Nc1ccc2c(c1)OCO2)c1sc2cc(Cl)ccc2c1Cl`, the inhibition (at 35 µM) was -4% (inactive).

For the compound `Cc1ccc(NC(=O)Nc2cccnc2)cc1`, for the setting “at 35 µM”, the inhibition is 2.1% (inactive).

For the compound `N#CC1=C(N)Oc2c(sc3ccccc23)C1c1ccco1` (configuration not stated), the inhibition (at 35 µM) is 74% (active).

As to `CCN(C(=O)C1CCCN(c2nc(-c3ccc(OC)cc3)no2)C1)c1ccc(OC)cc1` (configuration not stated), the inhibition (at 35 µM) is -11.8% (inactive).

In the case of `O=C(CSc1ccc(-c2ccccn2)nn1)Nc1ccccc1`, the inhibition (at 35 µM) is -8.7% (inactive).

As to `COc1cc(C(=O)N2CCN(C)CC2)cc(OC)c1OC`, under “at 35 µM”, the inhibition was -6.9% (inactive).

Take `O=C(N/N=C/c1ccccc1O)C1CCCC1`: the inhibition (at 35 µM) is -4.4% (inactive).

On to `COc1ccc(Cl)cc1NC(=O)CCN1CCOCC1`, for which the inhibition (at 35 µM) was -3.3% (inactive).

Consider `C=CCNC(=O)CSc1nc2scc(-c3ccco3)c2c(=O)n1CC=C`, for which, for the setting “at 35 µM”, the inhibition was 49.9% (inactive).

As for `CCCCCCc1cc2cc(-c3nnc(-c4ccccc4)o3)c(=O)oc2cc1O`, the inhibition (at 35 µM) is 70.4% (active).

Consider `CCCCOC(=O)c1[nH]c(C)c(C(=O)OC)c1C`, for which, for the setting “at 35 µM”, the inhibition was 4.8% (inactive).

On to `CC1(OC(=O)CCc2ccccc2)C(=O)C=C2C=C(c3ccc(C#N)cc3)N(CCc3ccccn3)C=C2C1=O` (configuration not stated), for which the inhibition (at 35 µM) was 35.9% (inactive).

For `COc1ccc(OC)c(C(O)c2nc3ccccc3n2C)c1` (configuration not stated), the inhibition (at 35 µM) is -3.8% (inactive).
